Assay in all cases: DAPPL (digital affinity profiling via proximity ligation, sequencing); 10 mM Tris-HCl pH 7.5, 50 mM NaCl, 1 mM DTT, 4% glycerol, room temperature, 30 min; GST-TFs on glutathione beads, 16-mer random dsDNA library, 0.1% formaldehyde crosslink after washing; high values mean tight binding
One assay concerns the target T1, FEV (Homo sapiens, UniProt Q99581 1-238).
T1 sequence: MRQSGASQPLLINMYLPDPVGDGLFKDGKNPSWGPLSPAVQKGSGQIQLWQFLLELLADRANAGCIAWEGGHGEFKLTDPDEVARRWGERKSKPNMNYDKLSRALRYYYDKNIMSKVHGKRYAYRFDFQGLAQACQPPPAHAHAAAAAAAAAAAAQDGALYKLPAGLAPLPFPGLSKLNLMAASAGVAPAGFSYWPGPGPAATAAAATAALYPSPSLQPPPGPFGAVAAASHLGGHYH
Conditions: protein: recombinant; tags: N-terminal GST; dsDNA, one strand shown. A digest of the protocol: (§1)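 In yeast, human transcription factors were expressed with a GST fusion, then pulled down on glutathione beads and given DNA barcodes. Pooled with a tag-only sample, they were exposed to 200 nmole of a 16-mer random double-stranded DNA library (Tris/NaCl/DTT/glycerol buffer, room temperature, 30 min), washed, crosslinked with 0.1% formaldehyde, proximity-ligated using BsaI/T4 ligase for 1 h at 37 °C, PCR-amplified and read on an Illumina NextSeq500. Each hexamer's frequency of reads for a factor, divided by the matching frequency for the tag-only sample, gives the binding signal.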

In another assay the target is ETV5 (Homo sapiens, UniProt P41161 1-510). Conditions: protein: recombinant; tags: N-terminal GST; dsDNA, one strand shown. The essentials: as §1
ETV5, sequence (P41161 whole entry): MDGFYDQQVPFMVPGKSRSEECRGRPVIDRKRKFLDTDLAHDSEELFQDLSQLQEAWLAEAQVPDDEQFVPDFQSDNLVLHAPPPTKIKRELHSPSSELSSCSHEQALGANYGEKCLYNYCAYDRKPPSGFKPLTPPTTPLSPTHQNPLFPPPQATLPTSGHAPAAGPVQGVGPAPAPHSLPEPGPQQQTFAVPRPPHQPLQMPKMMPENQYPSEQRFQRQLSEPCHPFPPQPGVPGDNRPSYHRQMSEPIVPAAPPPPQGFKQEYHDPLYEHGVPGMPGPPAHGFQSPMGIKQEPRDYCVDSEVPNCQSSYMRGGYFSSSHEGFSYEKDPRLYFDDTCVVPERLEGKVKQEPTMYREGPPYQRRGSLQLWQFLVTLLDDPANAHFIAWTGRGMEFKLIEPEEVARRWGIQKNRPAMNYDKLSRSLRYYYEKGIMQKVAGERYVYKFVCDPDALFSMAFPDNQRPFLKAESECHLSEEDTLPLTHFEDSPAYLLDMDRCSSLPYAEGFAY
In another assay the target is HSF1 (Homo sapiens, UniProt Q00613 1-529). Conditions: protein: recombinant; tags: N-terminal GST; chain copies: 3; dsDNA, one strand shown. A digest of the protocol:
as §1

Another assay deals with T2, SPIC (Homo sapiens, UniProt Q8N5J4 1-248).
T2 sequence: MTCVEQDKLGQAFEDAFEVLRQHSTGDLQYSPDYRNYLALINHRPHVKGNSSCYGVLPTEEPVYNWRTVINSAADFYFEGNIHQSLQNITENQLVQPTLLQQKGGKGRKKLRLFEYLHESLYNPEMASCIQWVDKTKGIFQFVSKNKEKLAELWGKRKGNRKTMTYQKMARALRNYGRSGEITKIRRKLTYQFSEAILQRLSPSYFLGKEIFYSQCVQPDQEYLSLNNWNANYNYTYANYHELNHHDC
Conditions: protein: recombinant; tags: N-terminal GST; dsDNA, one strand shown. The essentials:
as §1

A further assay deals with ELF4 (Homo sapiens, UniProt Q99607 1-663). As to conditions: protein: recombinant; tags: N-terminal GST; dsDNA, one strand shown. A digest of the protocol:
as §1

A further assay concerns the target T3, ELK4 (Homo sapiens, UniProt P28324-2 1-405).
T3 sequence: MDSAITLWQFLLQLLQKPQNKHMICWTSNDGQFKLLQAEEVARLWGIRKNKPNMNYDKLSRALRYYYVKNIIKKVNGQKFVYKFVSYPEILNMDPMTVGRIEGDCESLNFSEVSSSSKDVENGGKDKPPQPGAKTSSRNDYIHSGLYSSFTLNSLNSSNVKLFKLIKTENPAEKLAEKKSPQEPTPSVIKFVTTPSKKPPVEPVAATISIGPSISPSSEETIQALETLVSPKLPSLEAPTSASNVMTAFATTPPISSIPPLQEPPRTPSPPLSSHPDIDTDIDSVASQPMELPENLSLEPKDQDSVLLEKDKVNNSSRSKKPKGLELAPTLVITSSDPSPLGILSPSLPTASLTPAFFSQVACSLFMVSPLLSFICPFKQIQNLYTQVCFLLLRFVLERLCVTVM
Conditions: protein: recombinant; tags: N-terminal GST; dsDNA, one strand shown. A digest of the protocol: as §1

In another assay the target is T4, ETV2 (Homo sapiens, UniProt O00321 1-342).
T4 sequence: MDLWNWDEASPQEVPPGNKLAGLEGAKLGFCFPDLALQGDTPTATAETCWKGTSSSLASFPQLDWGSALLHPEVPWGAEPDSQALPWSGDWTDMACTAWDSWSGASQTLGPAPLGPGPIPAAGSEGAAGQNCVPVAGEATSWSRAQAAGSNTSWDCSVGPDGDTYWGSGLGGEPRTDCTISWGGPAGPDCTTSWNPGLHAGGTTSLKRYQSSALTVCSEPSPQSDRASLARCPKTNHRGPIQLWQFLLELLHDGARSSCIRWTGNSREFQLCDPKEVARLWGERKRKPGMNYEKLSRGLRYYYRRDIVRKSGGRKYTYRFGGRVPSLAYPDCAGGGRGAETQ
Conditions: protein: recombinant; tags: N-terminal GST; dsDNA, one strand shown. A digest of the protocol:
as §1

Another assay addresses T5, ELF3 (Homo sapiens, UniProt P78545 1-371).
T5 sequence: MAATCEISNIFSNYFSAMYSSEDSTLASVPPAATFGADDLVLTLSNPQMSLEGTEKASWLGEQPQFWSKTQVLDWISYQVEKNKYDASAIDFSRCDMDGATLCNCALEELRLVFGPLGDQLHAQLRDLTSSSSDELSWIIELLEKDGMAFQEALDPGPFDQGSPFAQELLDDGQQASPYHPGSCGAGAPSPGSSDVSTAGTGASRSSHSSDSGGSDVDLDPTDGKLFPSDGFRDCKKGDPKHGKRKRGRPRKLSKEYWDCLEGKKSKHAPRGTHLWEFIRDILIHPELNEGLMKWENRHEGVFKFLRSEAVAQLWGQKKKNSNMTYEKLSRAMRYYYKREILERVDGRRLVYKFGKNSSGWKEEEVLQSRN
As to conditions: protein: recombinant; tags: N-terminal GST; dsDNA, one strand shown. The essentials: as §1

The target in another assay is CRX (Homo sapiens, UniProt O43186 1-299). Conditions: protein: recombinant; tags: N-terminal GST; dsDNA, one strand shown. The essentials: as §1
CRX, sequence (O43186 whole entry): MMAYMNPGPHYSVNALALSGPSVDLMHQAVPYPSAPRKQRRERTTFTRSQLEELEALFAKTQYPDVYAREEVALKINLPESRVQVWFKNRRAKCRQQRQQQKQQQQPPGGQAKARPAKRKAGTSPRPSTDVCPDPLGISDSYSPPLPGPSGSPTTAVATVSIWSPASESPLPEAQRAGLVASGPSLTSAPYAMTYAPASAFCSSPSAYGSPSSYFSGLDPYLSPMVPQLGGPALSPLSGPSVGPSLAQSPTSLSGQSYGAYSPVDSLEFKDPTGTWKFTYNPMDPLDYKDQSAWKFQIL
A further assay addresses ETV1 (Homo sapiens, UniProt P50549 1-477). Conditions: protein: recombinant; tags: N-terminal GST; dsDNA, one strand shown. A digest of the protocol: as §1
In a further assay the target is T6, ERF (Homo sapiens, UniProt P50548 1-548).
T6 sequence: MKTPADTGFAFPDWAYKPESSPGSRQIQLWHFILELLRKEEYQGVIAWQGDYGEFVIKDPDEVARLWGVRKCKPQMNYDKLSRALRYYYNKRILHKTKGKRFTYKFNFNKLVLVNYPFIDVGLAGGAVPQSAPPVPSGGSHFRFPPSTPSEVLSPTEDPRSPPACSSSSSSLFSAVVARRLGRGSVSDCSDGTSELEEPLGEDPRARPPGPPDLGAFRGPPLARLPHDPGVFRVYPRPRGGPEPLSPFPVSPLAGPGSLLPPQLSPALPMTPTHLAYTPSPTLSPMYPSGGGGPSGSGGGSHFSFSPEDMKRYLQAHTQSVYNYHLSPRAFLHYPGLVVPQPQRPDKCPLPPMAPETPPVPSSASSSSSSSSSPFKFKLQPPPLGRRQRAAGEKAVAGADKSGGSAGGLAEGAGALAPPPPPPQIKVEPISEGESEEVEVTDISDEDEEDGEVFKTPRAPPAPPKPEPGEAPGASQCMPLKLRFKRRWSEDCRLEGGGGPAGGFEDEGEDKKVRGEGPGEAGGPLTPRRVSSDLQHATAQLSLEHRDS
Conditions: protein: recombinant; tags: N-terminal GST; dsDNA, one strand shown. The essentials:
as §1

For the next assay, the target named is T7, ETV3L (Homo sapiens, UniProt Q6ZN32 1-361).
T7 sequence: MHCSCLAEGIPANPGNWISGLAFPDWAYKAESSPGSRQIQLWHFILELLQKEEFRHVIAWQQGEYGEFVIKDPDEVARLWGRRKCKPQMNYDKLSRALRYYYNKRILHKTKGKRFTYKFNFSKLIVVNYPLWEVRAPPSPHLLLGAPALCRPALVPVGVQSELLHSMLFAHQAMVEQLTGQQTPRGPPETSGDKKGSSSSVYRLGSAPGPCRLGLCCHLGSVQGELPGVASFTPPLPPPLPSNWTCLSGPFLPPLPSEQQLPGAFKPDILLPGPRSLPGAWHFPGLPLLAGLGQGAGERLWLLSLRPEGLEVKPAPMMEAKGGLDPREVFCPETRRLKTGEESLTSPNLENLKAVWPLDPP
As to conditions: protein: recombinant; tags: N-terminal GST; dsDNA, one strand shown. A digest of the protocol:
as §1

Another assay deals with T8, ETS2 (Homo sapiens, UniProt P15036 1-469).
T8 sequence: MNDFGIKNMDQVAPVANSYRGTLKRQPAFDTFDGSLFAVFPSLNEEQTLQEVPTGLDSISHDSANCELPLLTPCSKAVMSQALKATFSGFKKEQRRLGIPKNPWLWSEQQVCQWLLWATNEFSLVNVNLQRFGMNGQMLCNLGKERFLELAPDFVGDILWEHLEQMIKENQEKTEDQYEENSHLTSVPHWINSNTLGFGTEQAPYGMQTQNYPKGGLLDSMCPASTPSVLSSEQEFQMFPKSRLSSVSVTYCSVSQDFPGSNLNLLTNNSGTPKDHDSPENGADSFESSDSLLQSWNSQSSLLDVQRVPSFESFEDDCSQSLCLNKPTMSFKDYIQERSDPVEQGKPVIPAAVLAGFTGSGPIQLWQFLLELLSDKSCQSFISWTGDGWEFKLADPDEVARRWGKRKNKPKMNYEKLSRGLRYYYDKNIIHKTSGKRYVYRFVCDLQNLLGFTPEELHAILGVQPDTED
As to conditions: protein: recombinant; tags: N-terminal GST; dsDNA, one strand shown. A digest of the protocol: as §1

In a further assay the target is T9, SPDEF (Homo sapiens, UniProt O95238 1-335).
T9 sequence: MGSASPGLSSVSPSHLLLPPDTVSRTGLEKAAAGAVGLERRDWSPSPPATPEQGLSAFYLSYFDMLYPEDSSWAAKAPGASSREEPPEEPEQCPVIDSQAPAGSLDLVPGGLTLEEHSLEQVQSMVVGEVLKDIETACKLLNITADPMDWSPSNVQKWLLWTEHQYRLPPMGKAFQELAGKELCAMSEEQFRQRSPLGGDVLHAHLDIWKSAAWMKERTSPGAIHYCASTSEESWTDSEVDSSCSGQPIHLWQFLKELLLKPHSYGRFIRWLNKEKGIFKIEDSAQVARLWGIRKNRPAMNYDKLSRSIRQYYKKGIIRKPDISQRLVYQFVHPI
As to conditions: protein: recombinant; tags: N-terminal GST; dsDNA, one strand shown. A digest of the protocol:
as §1

The target in a further assay is T10, ETV7 (Homo sapiens, UniProt Q9Y603 1-341).
T10 sequence: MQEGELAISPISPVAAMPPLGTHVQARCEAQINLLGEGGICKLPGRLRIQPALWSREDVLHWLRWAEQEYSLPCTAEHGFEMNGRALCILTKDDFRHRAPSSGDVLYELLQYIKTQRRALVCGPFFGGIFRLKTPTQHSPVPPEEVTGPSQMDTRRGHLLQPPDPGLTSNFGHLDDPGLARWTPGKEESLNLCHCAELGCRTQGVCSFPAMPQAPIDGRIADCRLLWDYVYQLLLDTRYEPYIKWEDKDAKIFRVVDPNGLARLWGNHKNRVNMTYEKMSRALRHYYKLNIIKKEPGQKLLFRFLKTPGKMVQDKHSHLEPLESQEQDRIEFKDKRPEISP
Conditions: protein: recombinant; tags: N-terminal GST; dsDNA, one strand shown. The essentials: as §1

The target of the next assay is T11, ELF5 (Homo sapiens, UniProt Q9UKW6-2 1-255).
T11 sequence: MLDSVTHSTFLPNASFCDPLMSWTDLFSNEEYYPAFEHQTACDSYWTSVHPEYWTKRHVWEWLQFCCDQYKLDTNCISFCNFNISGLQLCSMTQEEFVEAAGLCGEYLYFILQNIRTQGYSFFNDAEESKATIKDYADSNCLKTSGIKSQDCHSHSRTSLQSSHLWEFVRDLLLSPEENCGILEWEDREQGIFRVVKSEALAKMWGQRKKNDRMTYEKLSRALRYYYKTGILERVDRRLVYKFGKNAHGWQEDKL
As to conditions: protein: recombinant; tags: N-terminal GST; dsDNA, one strand shown. The essentials:
as §1

A further assay deals with T12, ETV3 (Homo sapiens, UniProt P41162-2 1-143).
T12 sequence: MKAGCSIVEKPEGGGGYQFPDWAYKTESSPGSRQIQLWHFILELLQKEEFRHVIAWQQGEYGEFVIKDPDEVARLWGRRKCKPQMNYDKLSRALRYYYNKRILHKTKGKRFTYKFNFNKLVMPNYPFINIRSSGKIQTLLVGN
Conditions: protein: recombinant; tags: N-terminal GST; dsDNA, one strand shown. A digest of the protocol:
as §1

The next assay addresses ETV6 (Homo sapiens, UniProt P41212 1-452). As to conditions: protein: recombinant; tags: N-terminal GST; dsDNA, one strand shown. A digest of the protocol:
as §1

ETV1, sequence (P50549 whole entry): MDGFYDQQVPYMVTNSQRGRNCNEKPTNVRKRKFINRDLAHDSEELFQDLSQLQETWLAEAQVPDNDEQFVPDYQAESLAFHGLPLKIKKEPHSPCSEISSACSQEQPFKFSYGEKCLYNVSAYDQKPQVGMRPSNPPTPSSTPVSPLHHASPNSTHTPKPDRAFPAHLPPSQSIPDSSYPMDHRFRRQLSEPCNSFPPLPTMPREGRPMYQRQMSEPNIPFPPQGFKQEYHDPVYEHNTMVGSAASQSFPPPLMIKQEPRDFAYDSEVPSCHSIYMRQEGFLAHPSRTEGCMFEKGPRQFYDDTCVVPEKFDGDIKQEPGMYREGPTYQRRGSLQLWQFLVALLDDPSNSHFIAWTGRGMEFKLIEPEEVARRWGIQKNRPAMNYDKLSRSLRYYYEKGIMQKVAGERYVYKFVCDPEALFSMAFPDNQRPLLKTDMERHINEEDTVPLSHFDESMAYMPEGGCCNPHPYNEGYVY
HSF1, sequence (Q00613 whole entry): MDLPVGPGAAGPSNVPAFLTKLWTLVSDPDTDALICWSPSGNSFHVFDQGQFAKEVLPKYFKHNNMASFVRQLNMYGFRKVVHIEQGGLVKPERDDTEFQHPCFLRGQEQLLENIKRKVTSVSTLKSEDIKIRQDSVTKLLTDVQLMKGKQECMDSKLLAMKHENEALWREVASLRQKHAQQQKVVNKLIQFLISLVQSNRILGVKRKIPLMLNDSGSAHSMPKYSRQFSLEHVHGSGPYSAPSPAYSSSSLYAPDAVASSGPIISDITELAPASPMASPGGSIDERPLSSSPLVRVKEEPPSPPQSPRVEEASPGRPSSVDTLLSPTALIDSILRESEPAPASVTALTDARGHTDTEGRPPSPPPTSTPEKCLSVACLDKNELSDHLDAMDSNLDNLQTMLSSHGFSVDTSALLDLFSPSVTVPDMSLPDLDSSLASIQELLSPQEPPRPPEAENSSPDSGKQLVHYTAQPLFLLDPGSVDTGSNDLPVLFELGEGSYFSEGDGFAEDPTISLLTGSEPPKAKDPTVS
ETV6, sequence (P41212 whole entry): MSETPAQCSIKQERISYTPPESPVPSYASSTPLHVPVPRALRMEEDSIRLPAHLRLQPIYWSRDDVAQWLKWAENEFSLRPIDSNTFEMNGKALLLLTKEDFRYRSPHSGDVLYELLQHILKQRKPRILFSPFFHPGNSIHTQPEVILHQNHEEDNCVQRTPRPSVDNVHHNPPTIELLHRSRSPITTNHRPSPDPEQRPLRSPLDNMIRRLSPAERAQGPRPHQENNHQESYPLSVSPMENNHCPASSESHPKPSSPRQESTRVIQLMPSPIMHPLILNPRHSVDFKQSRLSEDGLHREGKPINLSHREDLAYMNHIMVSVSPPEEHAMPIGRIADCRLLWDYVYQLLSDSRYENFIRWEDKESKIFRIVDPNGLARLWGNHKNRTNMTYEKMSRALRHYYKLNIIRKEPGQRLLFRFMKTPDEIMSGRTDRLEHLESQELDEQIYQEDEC
ELF4, sequence (Q99607 whole entry): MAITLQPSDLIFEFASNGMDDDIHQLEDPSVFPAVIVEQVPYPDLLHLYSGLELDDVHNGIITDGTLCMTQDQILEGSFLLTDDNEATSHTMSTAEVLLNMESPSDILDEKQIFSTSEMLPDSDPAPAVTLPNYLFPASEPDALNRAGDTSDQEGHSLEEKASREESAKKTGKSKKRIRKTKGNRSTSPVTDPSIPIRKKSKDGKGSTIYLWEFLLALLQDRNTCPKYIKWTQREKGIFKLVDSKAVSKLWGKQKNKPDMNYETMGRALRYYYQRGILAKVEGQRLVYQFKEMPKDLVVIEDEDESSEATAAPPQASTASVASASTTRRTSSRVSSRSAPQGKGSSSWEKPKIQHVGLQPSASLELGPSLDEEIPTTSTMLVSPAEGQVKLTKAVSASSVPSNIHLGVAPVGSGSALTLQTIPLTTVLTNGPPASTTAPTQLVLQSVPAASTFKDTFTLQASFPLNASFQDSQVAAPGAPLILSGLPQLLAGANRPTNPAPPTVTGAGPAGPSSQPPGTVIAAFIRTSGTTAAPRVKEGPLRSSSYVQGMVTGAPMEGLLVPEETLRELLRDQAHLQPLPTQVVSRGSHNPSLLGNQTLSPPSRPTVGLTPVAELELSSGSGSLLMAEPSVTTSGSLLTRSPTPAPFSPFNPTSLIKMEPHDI

ATCCTA: the binding signal is 1.32 fold enrichment (6-mer frequency, TF over GST control) with FEV; 1.37 fold enrichment (6-mer frequency, TF over GST control) with ETV5; 1.61 fold enrichment (6-mer frequency, TF over GST control) in the assay with HSF1; 1.44 fold enrichment (6-mer frequency, TF over GST control) with SPIC; 1.32 fold enrichment (6-mer frequency, TF over GST control) in the assay with ELF4; 1.26 fold enrichment (6-mer frequency, TF over GST control) with ELK4. For the same sequence, the binding signal in the assay with ETV2 is 1.41 fold enrichment (6-mer frequency, TF over GST control); in the assay with ELF3, 1.24 fold enrichment (6-mer frequency, TF over GST control); in the assay with CRX, 2.19 fold enrichment (6-mer frequency, TF over GST control); with ETV1, 1.32 fold enrichment (6-mer frequency, TF over GST control); with ERF, 1.34 fold enrichment (6-mer frequency, TF over GST control); with ETV3L it was 1.32 fold enrichment (6-mer frequency, TF over GST control). In addition, the binding signal was 1.43 fold enrichment (6-mer frequency, TF over GST control) with ETS2; 1.72 fold enrichment (6-mer frequency, TF over GST control) with SPDEF; 1.37 fold enrichment (6-mer frequency, TF over GST control) with ETV7; 1.45 fold enrichment (6-mer frequency, TF over GST control) with ELF5; 1.33 fold enrichment (6-mer frequency, TF over GST control) in the assay with ETV3; 1.34 fold enrichment (6-mer frequency, TF over GST control) with ETV6.
